In the library only some 3.3% were active in any assay of this set; here they are far more common.
Mcl-1 Bim block = inhibitors of Bim-Mcl-1 interaction, human. Q07820. Bead-based flow cytometry, Bim peptide-Mcl-1 binding. inhibition, % at 10 µM. actives 0.1% (n = 190,000). AID 1009; in the data active = inhibition above about 40%;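 also: 0% = no compound tracer wells and 100% = peptide blocker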
Target sequence (Q07820 whole entry, looked up): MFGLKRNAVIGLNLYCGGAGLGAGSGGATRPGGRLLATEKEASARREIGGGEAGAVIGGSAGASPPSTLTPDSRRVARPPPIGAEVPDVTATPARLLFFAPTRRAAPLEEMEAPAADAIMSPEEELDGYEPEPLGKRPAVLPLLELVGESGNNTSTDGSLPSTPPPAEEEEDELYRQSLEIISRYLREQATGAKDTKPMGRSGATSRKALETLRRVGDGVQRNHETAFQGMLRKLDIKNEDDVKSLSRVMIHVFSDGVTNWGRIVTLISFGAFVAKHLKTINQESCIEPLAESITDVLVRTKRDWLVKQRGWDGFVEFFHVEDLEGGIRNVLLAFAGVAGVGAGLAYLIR
14-3-3 Bad inh = disrupts binding of bovine 14-3-3 zeta to phospho-Bad peptide; P63103; TR-FRET 14-3-3zeta/Dy647-pBad peptide displacement, 1 h; inhibition, % at 21.7 µM; actives 0.71% (n = 220,000);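 active = inhibition above about 70%, limit read from the data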;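 also: 0% = full 14-3-3 plus peptide FRET controls and 100% = background without 14-3-3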
Target sequence (P63103 whole entry, looked up): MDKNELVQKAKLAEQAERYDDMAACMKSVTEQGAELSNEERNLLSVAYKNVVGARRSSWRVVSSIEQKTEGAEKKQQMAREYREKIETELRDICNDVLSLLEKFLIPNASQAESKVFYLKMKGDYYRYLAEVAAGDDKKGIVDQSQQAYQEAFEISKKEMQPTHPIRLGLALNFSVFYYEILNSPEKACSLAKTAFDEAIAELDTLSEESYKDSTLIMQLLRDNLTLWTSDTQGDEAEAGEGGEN
Mcl1-Noxa inh = Mcl-1/Noxa interaction inhibition; TR-FRET Mcl-1/Noxa peptide binding, 2 h; actives 1.5% (n = 220,000); Q07820; inhibition, % at 21.7 µM;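 active = compounds that cut the protein-peptide binding signal by more than 50% relative to plate controls in a single-dose test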;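 also: His-tagged Mcl-1 with rhodamine Noxa BH3 peptide and terbium anti-His antibody; 0% = Mcl-1 plus Noxa peptide wells and 100% = peptide-only wells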
NCF1 inh = p47phox (human) inhibition | AID 1274 | p47phox/p22phox peptide binding, fluorescence polarization, 2 h | inhibition, % at 24.7 µM | actives 0.53% (n = 220,000) | P14598;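 also: 0% = p47phox with labelled peptide and 100% = labelled peptide alone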
eIF4E-4G inh = inhibitors of eIF4E and eIF4G interaction in translation initiation; P63073+Q04637; actives 0.37% (n = 220,000); AID 782; TR-FRET eIF4E-eIF4GI(517-606) binding, 2 h; inhibition, % at 21.7 µM;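 also: 0% = full FRET control wells and 100% = background wells lacking eIF4GI fragment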
Mcl1-Bid inh = disrupts binding of human Mcl-1 to Bid peptide. actives 0.97% (n = 220,000). inhibition, % at 21.7 µM. Q07820. AID 1021. TR-FRET Mcl-1/Bid-Dy647 peptide binding, 1536-well;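 active = compounds that cut the binding signal by more than half at the single screening dose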;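 also: His-tagged Mcl-1 with europium anti-His antibody binding Bid BH3 peptide; 0% = Mcl-1 plus peptide wells and 100% = peptide-only wells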
* = called active by the depositor; nt = no result shown; + = active, no number; [ ] = dose if it differs, or a comment.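 The calls were made as follows, unless noted: active = inhibition above about 30% (limit read from the data); inactive = the rest.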

SMILES | Mcl-1 Bim block | 14-3-3 Bad inh | Mcl1-Noxa inh | NCF1 inh | eIF4E-4G inh | Mcl1-Bid inh
O=[N+]([O-])c1cc(S(=O)(=O)N2CCCCC2)ccc1NCCCN1CCOCC1 | 0 | -2 | 54* | 4 | -5 | -13
CC(C)CN(CC(C)C)S(=O)(=O)N1CCC(C(=O)NCc2ccc3c(c2)OCO3)CC1 | -3 | -8 | 11 | 2 | -3 | -19
CCOC(=O)N1CCN(C(=O)c2ccccc2CCc2ccccc2)CC1 | 0 | -7 | 17 | 87* | -19 | -7
COc1ccc(C(C(=O)NC(C)(C)C)N(CC2CCCO2)C(=O)CCC(=O)Nc2cc(C)on2)cc1 (centres undefined) | 0 | 1 | -2 | 3 | -3 | -7
Cc1cccc(NC(=O)Cn2c(=O)oc3ccccc32)c1 | 0 | -2 | 16 | 9 | 6 | -12
CN1CCN(C(=S)c2cn(Cc3ccccc3F)c3ccccc23)CC1 | -2 | -12 | 2 | -2 | 0 | 86*
CCOCCCNCC(=O)Nc1ccccc1N1CCOCC1 | 0 | 71* | 22 | -27 | -5 | 42
COc1cccc2c1C(=O)c1c(O)c3c(c(O)c1C2=O)C[C@@](O)(C(=O)CO)C[C@@H]3O[C@H]1C[C@H](N)[C@H](O)[C@H](C)O1 | 34 | 96*[fluorescence artefact?] | 60* | -253 | 50*[fluorescence artefact?] | 10
CC(C)Nc1ccc(Nc2ccnc3cc4ccccc4cc23)cc1 | nt | -1 | 68* | 12 | 14 | -33
CCCCC(=O)Nc1ccc(NC(=O)c2ccc(C)c([N+](=O)[O-])c2)cc1OC | -2 | -12 | -5 | 1 | -3 | -9
COc1c2ccoc2nc2c(OC)c(OCC(OC(C)=O)C(C)(C)O)ccc12 (centres undefined) | 3 | 9 | -5 | 161* | 8 | 8
Cc1nn(-c2cc(N3CCCCC3)ccc2N)c(=O)c2ccccc12 | -3 | -6 | 20 | 1 | 1 | -42
CN(c1ccc(O)cc1)c1nc(-c2cccs2)cs1 | 0 | -6 | 2 | -102 | 1 | -32
COc1cc(/C=C(\C#N)c2nc3ccccc3s2)cc([N+](=O)[O-])c1O | 4 | 28 | 99* | -86 | 18 | 49
Cc1ccccc1OCC(=O)Nc1ccccc1N1CCC(C)CC1 | -2 | 1 | 1 | -3 | -1 | -1
COc1cccc(NC(=O)CSc2nc(N)cc(N)n2)c1 | -1 | -9 | -4 | -70 | -3 | -15
C[C@@H](Oc1ccccc1)c1nnn(Cc2ccccc2)c1-c1c([C@@H](C)Oc2ccccc2)nnn1Cc1ccccc1 | nt | -4 | -16 | -12 | 1 | -22
O=C(NC1CCCCC1)c1ccc(CNc2nc(=S)[nH]c3ccccc23)cc1 | -1 | -9 | -8 | 1 | 3 | -38
CC(C)CN(CC(C)C)C(=S)NC1CCCCC1 | -1 | -10 | 15 | -13 | 3 | 93*
CN(C)S(=O)(=O)c1ccc(Cl)c(NC(=O)CN2C(=O)NC(C)(C3CC3)C2=O)c1 (centres undefined) | nt | -2 | 8 | 9 | -15 | -13
CCc1ccc(S(=O)(=O)NC(=S)Nc2ccccc2)cc1 | -1 | 1 | 10 | 0 | 0 | -66
COc1ccc(NC2c3ccccc3C(=O)N2c2cccnc2)cc1 (centres undefined) | nt | -1 | -3 | -4 | -1 | -40
Cc1ccc(-n2[nH]c(=O)c3cccnc32)cc1 | -5 | -13 | 65* | -2 | 2 | -11
O=C(Nc1ncn[nH]1)c1ccc(S(=O)(=O)N2CCOCC2)cc1 | 2 | -6 | -6 | -15 | -7 | -20
Cc1cc(NC(=O)/C=C/c2ccco2)ccc1NC(=O)c1ccccc1 | 0 | -12 | 18 | -7 | 1 | -52
SMILES | Mcl-1 Bim block | 14-3-3 Bad inh | Mcl1-Noxa inh | NCF1 inh | eIF4E-4G inh | Mcl1-Bid inh
O=C1C(Cl)=C(N2CCC(C(=O)O)CC2)C(=O)c2ccccc21 | nt | 2 | 52* | 14 | 9 | -14
CCCc1ccc(OCc2nc(-c3ccc(NC(=O)c4ccco4)cc3)no2)cc1 | -6 | 22 | 7 | -36 | -3 | 60*
CC(C)CCOc1ccc(/C=C2\CCn3c2nc2cc(C(=O)O)ccc2c3=O)cc1 | 0 | 41 | 78* | -7 | 18 | -22
COc1ccccc1N1CCN(CC(=O)NCC2CCCO2)CC1 (centres undefined) | -16 | 75* | 33 | 0 | 8 | 47
Cn1ncc(N=Cc2ccccc2O)c1C(=O)N1CCOCC1 | 0 | -7 | -4 | + | -5 | -19
CC(=O)c1ccc(NC(=S)NNC(=O)c2ccncc2)cc1 | -6 | -4 | 17 | -13 | 6 | 92*
COc1cc(C(=O)NCc2cccc3ccccc23)cc(Cl)c1OC | -2 | 1 | -4 | 11 | -6 | -4
COc1ccc2c(c1)CC(C1(O)C(=O)N(C)c3ccccc31)C2=O (centres undefined) | -2 | 74* | -11 | 4 | 10 | -3
CCCCCSc1nnc2c(n1)OC(c1cccn1C)N(C(C)=O)c1ccccc1-2 (centres undefined) | 0 | -10 | 7 | -6 | -3 | 98*
Cc1ccc(C(=O)N/C(=C\c2ccc(C(C)C)cc2)C(=O)NCCCN2CCOCC2)cc1 | -1 | 30 | 51* | -9 | 3 | -11
O=C(COc1ccccc1)Nc1nnc(-c2ccc3c(c2)CCCC3)o1 | 0 | 12 | -90 | 168* | 0 | -41
O=C(CSc1ncn[nH]1)Nc1ccc(OCc2ccccc2)cc1 | 3 | -9 | 13 | 7 | 4 | -15
Cc1cccc(-c2n[nH]c(=S)n2C)c1 | -4 | -1 | 13 | -1 | -3 | -29
Nc1nnc(SCC(=O)c2cccc([N+](=O)[O-])c2)s1 | -1 | -1 | 10 | 8 | -2 | -7
O=C(Nc1ccc(Cl)c([N+](=O)[O-])c1)c1cnccn1 | -3 | -6 | 64* | 0 | 5 | -70
C=CCSc1nnc(CC(OC)OC)n1-c1ccccc1 | -4 | 2 | -1 | -8 | -3 | 0
O=C(O)CCN1C(=O)/C(=C\c2ccc(-c3nc4ccccc4s3)o2)SC1=S | 25 | 17 | 102* | -104 | 20 | 95*
CCc1nc(N2CCCCC2)c2oc3ccccc3c2n1 | 3 | 38 | 3 | -24 | 8 | -11
Cc1ccc(OCc2ccc(C(=O)Nc3nc4ccccc4n3Cc3ccccc3)o2)c([N+](=O)[O-])c1 | -2 | 16 | 28 | 32* | -1 | 68*
O=C(CCCl)N1CCCC2(CCCCC2)C1 | nt | 6 | 1 | -9 | -1 | -7
CCOC(=O)/C(C#N)=C/C=C1\C=Cc2ccccc2N1CC | -2 | -16 | -2 | 124* | 2 | -36
O=C1/C(=C/c2ccc(O)c(O)c2)SC(=S)N1Nc1ccccc1 | 5 | 8 | 60* | -164 | 7 | -27
O=C(CSc1nc2nn(-c3ccccc3)c(=O)c-2c2n1CCCCC2)NCCc1ccccc1 | 0 | -7 | 55* | 2 | -3 | -12
CCOc1ccc(NC(=O)COn2nnc3ccc(S(=O)(=O)N4CCOCC4)cc32)cc1 | -1 | -2 | 71* | -4 | -6 | -10

Screens deposited in PubChem by several laboratories.
